We go through 95 molecules from PubChem BioAssay AID463173 (ICCB-Longwood Screening Facility, Harvard Medical School, 2010).

The campaign covered roughly 52,000 compounds. About 4,300 (8.3%) were called active. Shown is part of a subset that was picked to be rich in actives. A number with no mark means an inactive call. Cut-off read from the data, not from the text of the source: active = survival mostly below about 52% (no sharp cut-off); inactive = mostly above about 56%.

The assay relates to DeltatarO mutant. The assay is described as follows: growth inhibition of S. aureus wild type versus tarO mutant, primary screen, teichoic acid synthesis inhibitors, RN4220, OD600 (AID 463173). The settings on record: OD600, 18 h, hits give low values, screened at 18.75 µg/mL (by protocol).
On to `Cc1ccc(N2CCN(C(=O)c3cnn(-c4ccc(F)cc4F)c3C3CCN(C(=O)OC(C)(C)C)CC3)CC2)c(C)c1`, for which the survival was 91%.
Next, `COc1cc(CN2CCc3nc(N4CCN(c5ccccc5F)CC4)ncc3C2)ccc1OC(C)C`: 118%; `COc1ccc(NC(=O)c2sc3nc4n(c(=O)c3c2C)CCC4)cc1Cl`: 108%.
Turning to `Cc1ccccc1Cn1c(COc2ccc(Cl)cc2)nc2ccccc21`, the survival is 114%.
As to `COc1ccc2oc(=O)c(-c3cn4c(n3)sc3cc(F)ccc34)cc2c1`, the survival was 76%.
Regarding `Cn1c(=O)n(C)c2cc(N3CCCCC3)c(NC(=O)Nc3ccc(Br)cc3)cc21`, the survival was 88%.
Next, `Cc1oc(-c2ccccc2Cl)nc1CS(=O)CC(=O)N1CCN(c2cccc(C(F)(F)F)c2)CC1` (stereo not given): 131%; `COC(=O)c1ccc(NC(=O)c2cc(=O)c3ccc(C)cc3o2)cc1`: 96%.
In the case of `COc1ccc(-c2nnc(SCC(=O)Oc3cc(C)ccc3C)o2)cc1`, the survival was 67%.
To `COc1ccc2cc(-c3nc(Cl)c4c5c(sc4n3)CC(C)CC5)c(=O)oc2c1` (stereo not given) belongs 77% (active); to `CCOCCc1nn2c(=O)cc(COC(=O)COc3ccccc3Cl)nc2s1`, 88%; to `Cc1ccc(Cl)cc1NC(=O)NCc1cccn1Cc1ccc(F)cc1`, 104%.
Turning to `CCOc1ccccc1N1CC(c2nc3ccccc3n2CCCCOc2cc(C)ccc2C)CC1=O` (stereo not given), the survival is 47% (active).
For the molecule `CC(C)c1cc(-c2nc(-c3ccc(Br)cc3)no2)n[nH]1`, the survival was 95%.
Take `COc1cc(NC(=O)CCN2CCN(c3ccccc3)CC2)cc(OC)c1`: the survival was 150%.
Next, `O=S1(=O)N=C(SCCO)c2ccccc21`: 85%; `Cc1nc(SCC(=O)Nc2ccc(Br)cc2)[nH]c(=O)c1Cc1ccccc1`: 59%; `CCc1nn(CC(=O)NCc2ccco2)c(=O)c2cc3cc(F)ccc3n12`: 104%.
Next, `CC(C)OCCCN1C(=O)c2[nH]nc(-c3ccccc3O)c2C1c1ccc(OCc2ccccc2)cc1` (stereo not given): 28% (active); `CCCCN1C(=O)c2[nH]nc(-c3ccccc3O)c2C1c1cc(Br)c(O)c(OC)c1` (stereo not given): 2% (active); `CCOC(=O)c1[nH]c2ccccc2c1NC(=O)c1ccccc1OC`: 51% (active).
To `CCn1c2c(c(=O)n3ncc(C(=O)Nc4ccc(C(=O)OC)cc4)c13)CN(Cc1ccc(OC)cc1)CC2` belongs 81%.
Turning to `COc1ccc(Cc2nnc(SCC(N)=O)o2)cc1`, the survival is 76%.
For `CCOc1ccc(N(CC)C(=O)c2cc3c(=O)oc4ccccc4c3s2)cc1`, the survival was 38% (active).
Regarding `Cc1ccc(C)c(S(=O)(=O)c2nnn3c2nc(N2CCCCC2)c2sccc23)c1`, the survival is 60%.
As for `Cc1nn(CCC(=O)NCc2cccc(Br)c2)c(=O)c2nn(-c3ccccc3)c(C)c12`, the survival is 92%.
Next, `CCC(C(=O)N1CCN(c2cc(C)ccc2C)CC1)n1nc(C)n2c(cc3occc32)c1=O` (stereo not given): 43% (active); `CCOc1ccccc1NC(=O)c1c2c(nc3ccccc13)C(=O)N(C1CCCCC1)C2`: 55%; `CN(C)c1ccc(/C=C(/NC(=O)c2ccccc2)C(N)=O)cc1`: 86%.
Next, `COc1ccc(Cl)cc1N/C=C(/C#N)c1nc2ccccc2n1C`: 82%; `COc1ccc(N2CC(NC(=O)c3ccc(S(=O)(=O)N4CCCC4)cc3)CC2=O)cc1` (stereo not given): 112%; `CCOC(=O)c1cc(-c2ccccc2)n(CCC(=O)NCCc2ccc(C)cc2)c1C`: 71%.
With `COc1ccc(-c2nc(C(=O)Nc3ccc(C(C)=O)cc3)nn2-c2cccc(Cl)c2)cc1`, the survival was 46% (active).
Next, `COc1ccc(NCc2nc3ccccc3n2CCOc2ccccc2C)cc1`: 32% (active); `N#Cc1cc2c(=O)n3ccccc3nc2n(-c2nnc(SCc3ccccc3F)s2)c1=O`: 81%.
For `CCSc1nsc(NC(=O)Nc2cccc(F)c2)n1`, the survival was 1% (active).
Next, `CCc1ccccc1NC(=O)CN(c1cccc(C)c1C)S(C)(=O)=O`: 54% (active); `CC1CCc2c(sc(NC(=O)c3cc4nc(-c5ccc(Cl)cc5)cc(C(F)(F)F)n4n3)c2C#N)C1` (stereo not given): 91%; `Cc1ccc(Cl)cc1NC(=O)C1CCC(CNS(=O)(=O)c2cccc3nsnc23)CC1` (stereo not given): 100%.
To `CCOc1ccc(N(Cc2ccccc2)C(=O)c2nc(SCC)ncc2Cl)cc1` belongs 106%.
As for `Cc1ccc(NC(=O)c2ccc(NC(=O)N3CCSc4ncccc43)cc2)cc1Cl`, the survival was 109%.
To `Cc1cc(C)c(C#N)c(N2CCN(c3cccc(C)c3C)CC2)n1` belongs 106%; to `CCn1c(CNc2nc(-c3ccccc3)cs2)nnc1SCC(=O)c1ccc(OC)cc1`, 87%; to `COc1cc(OC)c(NC(=O)c2cnn(-c3ccccc3)c2-n2cccc2)cc1Cl`, 84%.
For the molecule `COc1cccc(CN2CCc3nc(N4CCN(C)CC4)ncc3C2)c1`, the survival was 84%.
For `Cn1c(N2CCN(S(=O)(=O)c3ccc(Cl)cc3)CC2)nc2ccccc21`, the survival is 83%.
Next, `COc1cc(Cn2c(=O)sc3ccccc32)ccc1OCCC(C)C`: -2% (active).
For `O=C(Cn1c(=O)n(-c2ccccc2)c(=O)c2ccc(C(=O)NCc3ccc4c(c3)OCO4)cc21)Nc1ccc(Br)cc1F`, the survival was 117%.
Regarding `COc1ccc(-c2onc(C)c2C)cc1S(=O)(=O)NCc1ccc(C)o1`, the survival was 89%.
As for `CC(C)c1ccc(OCC(=O)N(Cc2ccc(N(C)C)cc2)C2CCS(=O)(=O)C2)cc1` (stereo not given), the survival is 43% (active).
To `CCOc1ccc(NC(=O)c2cc(S(=O)(=O)N3CCOCC3)ccc2F)cc1` belongs 89%; to `Cc1c(Cl)cccc1NC(=O)C(=O)NCCc1csc(-c2cccc(F)c2)n1`, 76%; to `Cc1ccc(CNC(=O)C(=O)NCC(c2ccc3c(c2)OCO3)N2CCOCC2)cc1` (stereo not given), 64%.
Next, `Cc1c(-c2cccc(NC(=O)Nc3ccc(Cl)cc3)c2)nc2ncccn12`: -2% (active); `O=C(CN(CC1CCCO1)S(=O)(=O)c1ccc(S(=O)(=O)N2CCOCC2)cc1)Nc1ccccc1` (stereo not given): 89%.
To `CCOC(=O)c1c(NC(=O)c2cc(-c3ccc(OC)c(OC)c3)on2)sc2c1CCCC2` belongs 52%.
Take `COc1cccc(N2CCN(c3ccc4nnc(CCC(=O)O)n4n3)CC2)c1`: the survival is 89%.
Next, `O=C(CCS(=O)(=O)c1cc(Br)cc2c1N(C(=O)C1CC1)CC2)N1CCN(c2cccc(C(F)(F)F)c2)CC1`: 59%.
On to `COc1ccc(Br)cc1C(=O)Nc1ccc(-c2nc3cc(Cl)ccc3o2)cc1`, for which the survival is 43% (active).
Next, `COC(=O)c1ccc(NC(=O)CC2C(=O)N(c3cccc(OC)c3)C(=O)N2C(C)C)cc1` (stereo not given): 88%.
Next, `COc1ccc(C)cc1NC(=O)CSc1nc(=O)n(Cc2ccco2)c2c1CCC2`: 116%.
With `CCCOc1ccccc1Cn1c(=O)sc2ccccc21`, the survival was -2% (active).
For `COc1ccc2[nH]c(C)c(CCNS(=O)(=O)c3cc(F)ccc3OC)c2c1`, the survival is 57%.
To `CCC(C)NC(=O)c1cc2c(Cl)nc3ccc(C)cc3c2s1` (stereo not given) belongs 65%; to `CCC(=O)N1CCc2cc(S(=O)(=O)NC(C(=O)NCc3ccc(OC)cc3)C(C)C)ccc21` (stereo not given), 92%.
To `O=C(c1ccco1)N1CCN(C(c2ccccc2)c2nnnn2Cc2ccccc2)CC1` (stereo not given) belongs 88%.
As for `Cc1ccc(-c2nn(-c3ccc(F)cc3)c3c2cnc2cc(F)c(F)cc23)cc1`, the survival is 82%.
Regarding `Cc1ccc(-n2nc(C)c3c(C)cc(=O)n(CC(=O)Nc4cc(Cl)ccc4C)c32)cc1`, the survival was 125%.
Take `CC(=O)c1cc(-c2ccc(F)cc2)n(CC(=O)NC2CCC(C)CC2)c1C` (stereo not given): the survival is 67%.
For the molecule `COC(=O)c1c(NC(=O)c2nc(SCc3ccccc3C)ncc2Cl)sc2c1CCCC2`, the survival was 111%.
As for `Cc1c(C(=O)NCc2ccc(Cl)cc2)sc2nc3n(c(=O)c12)CCCCC3`, the survival was 51% (active).
As to `O=S1(=O)c2cccc3cccc(c23)N1Cc1ccccc1F`, the survival is 81%.
With `CCc1cc2c(cc3c(=O)n(CC(=O)NC4CCC(C)CC4)ncn32)s1` (stereo not given), the survival was 91%.
For `COC(=O)CSc1nnc(-c2ccccc2)n1C`, the survival was 97%.
With `Cc1cc(C)c2oc(-c3ccc(C)c(NC(=O)/C=C/c4ccco4)c3)nc2c1`, the survival was 45% (active).
With `Cc1noc(C)c1S(=O)(=O)Nc1ccc(C(=O)Nc2ccc(Br)cc2)cc1`, the survival is 36% (active).
In the case of `O=C(CSc1nnc(-c2ccc3c(c2)OCO3)o1)Oc1ccccc1`, the survival is 87%.
Next, `CC(=O)N1CCc2cc(CNC(=O)Cc3ccc(F)cc3)ccc21`: 94%.
For the molecule `Cc1cc(C)c2sc(NC(=O)c3ccc(S(=O)(=O)N4CCOCC4)cc3)nc2c1`, the survival was 101%.
As to `Cc1ccc(NC(=O)c2cc(S(=O)(=O)NC3CCCCC3)ccc2F)cc1Cl`, the survival is -5% (active).
To `CCCCOc1ccc(C(=O)Nc2cccc(-c3nc4cccnc4s3)c2)cc1` belongs 92%.
For the molecule `COCCn1c(=NC(=O)c2ccc3c(c2)OCCO3)sc2cc(C(=O)OC)ccc21`, the survival was 86%.
Next, `CCOC(=O)c1nc(Nc2ccccc2C)c2ccccc2n1`: 49%; `O=C(NCC(c1cccnc1)N1CCN(Cc2ccccc2)CC1)C(=O)Nc1cccc(Cl)c1` (stereo not given): 77%; `CCOc1cc(C#N)c(NC(=O)Cn2nnc(-c3ccc(C)cc3)n2)cc1OCC`: 42% (active).
`COc1cc(-c2nc3n(n2)C(c2ccc(F)cc2)C(C(N)=O)=C(C)N3)cc(OC)c1OC` (stereo not given): the survival is 91%.
Next, `O=C(Cn1c(=O)oc2cc(S(=O)(=O)N3CCCCCC3)ccc21)NCc1ccccc1Cl`: 78%.
To `O=C(Nc1ccc2nc(SCCOc3ccccc3Cl)sc2c1)c1ccc2c(c1)OCO2` belongs 68%.
Turning to `Cc1ccc(/C=C/C(=O)Nc2ccc3nc(N4CCC(C)CC4)cc(C)c3c2)cc1`, the survival was 122%.
Next, `COc1cc(NC(=O)CN(C)S(=O)(=O)c2ccc3c(c2)CCCC(=O)N3)cc(OC)c1OC`: 70%; `Fc1ccc(CNCCCSc2nnnn2-c2ccccc2)cc1`: 97%.
`CN(C(=O)c1ccccc1)C1CCS(=O)(=O)C1` (stereo not given): the survival is 90%.
Consider `COc1ccc(NS(=O)(=O)c2c(C)nc3scc(C)n3c2=O)cc1`, for which the survival is 90%.
Next, `CCn1c2c(c(=O)n3ncc(C(=O)N4CCN(c5ccc(C(C)=O)cc5)CC4)c13)CN(Cc1ccc(OC)cc1)CC2`: 126%.
As to `Cc1oc2ncn(CC(C)C)c(=O)c2c1C(=O)NCCCN1CCCCC1C` (stereo not given), the survival is 87%.
